Compounds without any hit were thinned out: in the full panel of roughly 79,000, 15% have a hit. Unmarked numbers belong to inactive results. The source made the active and inactive calls. Rule as the data show it: active = growth inhibition above about 70%; inactive = the rest.
Experiments:
[1] = NCI Yeast Anticancer Drug Screen. Data for the rad52 strain (AID 147);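 also: 0% = growth of vehicle-treated control cultures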; details: S. cerevisiae rad52 mutant growth inhibition, stronger effect = higher value
How it was run: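 Growth of repair-deficient yeast cells was compared between compound-treated and vehicle-treated cultures to give percent inhibition.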

[2] = NCI Yeast Anticancer Drug Screen. Data for the wt1 strain (AID 149);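 also: 0% = growth of vehicle-treated wt1 cultures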; details: S. cerevisiae wt1 strain (SPY 50644) growth inhibition, stronger effect = higher value
How it was run: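 Growth inhibition read against vehicle controls after compound exposure of the wt1 yeast strain.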

[3] = NCI Yeast Anticancer Drug Screen. Data for the mgt1 strain (AID 153); details: S. cerevisiae mgt1 mutant growth inhibition, stronger effect = higher value
How it was run: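 Compounds were applied to mgt1 mutant yeast, and growth was then compared against vehicle-treated control cultures to give percent inhibition.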

[4] = NCI Yeast Anticancer Drug Screen. Data for the rad50 strain (AID 155);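 also: 0% = growth of vehicle-only cultures of the same strain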; details: S. cerevisiae rad50 strain growth inhibition, stronger effect = higher value
How it was run: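 Readout: growth inhibition relative to vehicle-treated cultures. Compound exposure was carried out in a genetically defined yeast strain deficient in DNA damage repair.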

[5] = NCI Yeast Anticancer Drug Screen. Data for the mec2-1 strain (AID 157); details: S. cerevisiae mec2-1 strain, stronger effect = higher value
How it was run: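 Compounds were applied to mec2-1 yeast cells. Their growth was then compared with that of vehicle-treated cultures to give growth inhibition.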

[6] = NCI Yeast Anticancer Drug Screen. Data for the rad14 strain (AID 159);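 also: 0% = growth of vehicle-treated control cultures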; details: S. cerevisiae rad14 strain growth inhibition, stronger effect = higher value
How it was run: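 Growth inhibition vs vehicle controls; genetically altered yeast strain (DNA damage repair defect) treated with test compounds.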

[7] = NCI Yeast Anticancer Drug Screen. Data for the sgs1 mgt1 strain (AID 161);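 also: 0% = growth of cultures given vehicle only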; details: S. cerevisiae sgs1 mgt1 strain, stronger effect = higher value
How it was run: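 Percent growth inhibition was derived by comparing compound-exposed mutant yeast with vehicle-exposed cultures. The strain carries alterations in DNA damage repair.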

[8] = NCI Yeast Anticancer Drug Screen. Data for the CLN2oe strain (AID 163);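 also: 0% = growth of vehicle-only control cultures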; details: S. cerevisiae CLN2oe strain, stronger effect = higher value
How it was run: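 Cells of an engineered yeast line with disturbed cell-cycle regulation are treated with compound. Inhibition of growth is then calculated relative to the vehicle-treated reference.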

[9] = NCI Yeast Anticancer Drug Screen. Data for the cln2 rad14 strain (AID 165);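 also: 0% = growth equal to vehicle treated cultures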; details: S. cerevisiae cln2 rad14 strain, stronger effect = higher value
How it was run: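 Strain: cln2 rad14 yeast, altered in cell cycle control and DNA damage repair. Read-out: growth inhibition vs vehicle.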

[10] = NCI Yeast Anticancer Drug Screen. Data for the bub3 strain (AID 167); details: S. cerevisiae bub3 mutant strain, stronger effect = higher value
How it was run: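 Readout: yeast growth inhibition, expressed relative to vehicle-only wells. The test organism is a mutant strain from a panel with lesions in DNA repair or checkpoint genes.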

[11] = NCI Yeast Anticancer Drug Screen. Data for the wt2 strain (AID 169);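 also: 0% = growth of vehicle-treated yeast cultures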; details: S. cerevisiae wt2 strain growth inhibition, stronger effect = higher value
How it was run: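 Growth of compound-treated yeast is measured and expressed as inhibition relative to vehicle-only controls.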

[12] = NCI Yeast Anticancer Drug Screen. Data for the mlh1 strain (AID 171);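 also: 0% = growth of vehicle-treated control cultures of the same strain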; details: S. cerevisiae mlh1 strain growth inhibition, stronger effect = higher value
How it was run: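 Test agents were incubated with yeast bearing a defined DNA damage repair or cell cycle control alteration; values are growth inhibition normalised to vehicle-treated cultures.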

[13] = NCI Yeast Anticancer Drug Screen. Data for the mlh1 rad18 strain (AID 175); details: S. cerevisiae mlh1 rad18 strain growth inhibition, stronger effect = higher value
How it was run: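 A repair-deficient yeast strain is exposed to test compound, and growth is scored relative to vehicle-treated controls.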

[14] = NCI Yeast Anticancer Drug Screen. Data for the rad18 strain (AID 177); details: S. cerevisiae rad18 mutant growth inhibition, stronger effect = higher value
How it was run: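 DNA-repair-defective yeast; compound treatment; growth inhibition scored against vehicle.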

[15] = at 5.0 µM (retest, dose inferred, filed as 0.5)
[16] = at 50.0 µM (retest, dose inferred, filed as 5.0)

## Cn1c2ccccc2c(=O)c2cc(NC(=O)CCCCC(=O)Nc3ccc4c(c3)c(=O)c3ccccc3n4C)ccc21
[1]; at 1.2 µM
  growth inhibition: 0%
[1]; at 3.7 µM
  growth inhibition: 6%
[1]; at 11.0 µM
  growth inhibition: 35%
[1]; at 33.0 µM
  growth inhibition: 76% (active)
[1]; at 100.0 µM
  growth inhibition: 87% (active)
[2]; at 1.2 µM
  growth inhibition: 4%
[2]; at 3.7 µM
  growth inhibition: -4%
[2]; at 11.0 µM
  growth inhibition: -1%
[2]; at 33.0 µM
  growth inhibition: 4%
[2]; at 100.0 µM
  growth inhibition: 20%
[3]; at 1.2 µM
  growth inhibition: 1%
[3]; at 3.7 µM
  growth inhibition: 6%
[3]; at 11.0 µM
  growth inhibition: -9%
[3]; at 33.0 µM
  growth inhibition: -3%
[3]; at 100.0 µM
  growth inhibition: 46%
[4]; at 1.2 µM
  growth inhibition: 0%
[4]; at 3.7 µM
  growth inhibition: 11%
[4]; [15]
  growth inhibition: 9%
[4]; at 11.0 µM
  growth inhibition: 41%
[4]; at 33.0 µM
  growth inhibition: 76% (active)
[4]; [16]
  growth inhibition: 82% (active)
[4]; at 50.0 µM
  growth inhibition: 80.5% (active)
[4]; at 100.0 µM
  growth inhibition: 78% (active)
[5]; at 1.2 µM
  growth inhibition: -5%
[5]; at 3.7 µM
  growth inhibition: -2%
[5]; [15]
  growth inhibition: -7%
[5]; at 11.0 µM
  growth inhibition: 2%
[5]; at 33.0 µM
  growth inhibition: 13%
[5]; [16]
  growth inhibition: 6%
[5]; at 50.0 µM
  growth inhibition: 12.4%
[5]; at 100.0 µM
  growth inhibition: 47%
[6]; at 1.2 µM
  growth inhibition: -1%
[6]; at 3.7 µM
  growth inhibition: 3%
[6]; at 11.0 µM
  growth inhibition: 3%
[6]; at 33.0 µM
  growth inhibition: 17%
[6]; at 100.0 µM
  growth inhibition: 58%
[7]; [15]
  growth inhibition: -4%
[7]; [16]
  growth inhibition: 16%
[7]; at 50.0 µM
  growth inhibition: -1.45%
[8]; at 1.2 µM
  growth inhibition: -6%
[8]; at 3.7 µM
  growth inhibition: -4%
[8]; at 11.0 µM
  growth inhibition: -8%
[8]; at 33.0 µM
  growth inhibition: 3%
[8]; at 100.0 µM
  growth inhibition: 27%
[9]; [15]
  growth inhibition: -1%
[9]; [16]
  growth inhibition: 5%
[9]; at 50.0 µM
  growth inhibition: -12.1%
[10]; at 1.2 µM
  growth inhibition: -4%
[10]; at 3.7 µM
  growth inhibition: -5%
[10]; [15]
  growth inhibition: 1%
[10]; at 11.0 µM
  growth inhibition: -5%
[10]; at 33.0 µM
  growth inhibition: -3%
[10]; [16]
  growth inhibition: 10%
[10]; at 50.0 µM
  growth inhibition: -22.2%
[10]; at 100.0 µM
  growth inhibition: 19%
[11]; at 1.2 µM
  growth inhibition: -3%
[11]; at 3.7 µM
  growth inhibition: -2%
[11]; at 11.0 µM
  growth inhibition: -1%
[11]; at 33.0 µM
  growth inhibition: 10%
[11]; at 100.0 µM
  growth inhibition: 40%
[12]; at 1.2 µM
  growth inhibition: 0%
[12]; at 3.7 µM
  growth inhibition: 2%
[12]; at 11.0 µM
  growth inhibition: 3%
[12]; at 33.0 µM
  growth inhibition: 24%
[12]; at 100.0 µM
  growth inhibition: 66%
[13]; [15]
  growth inhibition: 9%
[13]; [16]
  growth inhibition: 9%
[13]; at 50.0 µM
  growth inhibition: 62.8%
[14]; at 1.2 µM
  growth inhibition: 1%
[14]; at 3.7 µM
  growth inhibition: 0%
[14]; at 11.0 µM
  growth inhibition: 3%
[14]; at 33.0 µM
  growth inhibition: 49%
[14]; at 100.0 µM
  growth inhibition: 79% (active)

From PubChem BioAssay (NCI)
